Out of some 370,000 compounds screened, about 2,300 (0.62%) were called active. The entries come from a sample that favours actives as a whole. Values without a mark were called inactive.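 Rule for the calls: active = inhibition above a per-campaign cutoff equal to the mean of compounds falling between control-based bounds plus 3 SD (cut at about 20% in these data); inactive = the rest.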
Each compound was assayed against Disintegrin and metalloproteinase domain-containing protein 10 (Homo sapiens) (UniProt O14672) (assay: blockers of ADAM10 peptide cleavage – biochemical, QFRET, HTS, primary screen (AID 720582;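 note: 0% = DMSO wells while the 100% control is not disclosed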)). Details: recombinant ADAM10, EDANS/DABCYL FRET peptide cleavage, 3 h; at 7 µM; stronger effect = higher value.
Disintegrin and metalloproteinase domain-containing protein 10 (Homo sapiens), sequence (O14672 214-748 limits assumed): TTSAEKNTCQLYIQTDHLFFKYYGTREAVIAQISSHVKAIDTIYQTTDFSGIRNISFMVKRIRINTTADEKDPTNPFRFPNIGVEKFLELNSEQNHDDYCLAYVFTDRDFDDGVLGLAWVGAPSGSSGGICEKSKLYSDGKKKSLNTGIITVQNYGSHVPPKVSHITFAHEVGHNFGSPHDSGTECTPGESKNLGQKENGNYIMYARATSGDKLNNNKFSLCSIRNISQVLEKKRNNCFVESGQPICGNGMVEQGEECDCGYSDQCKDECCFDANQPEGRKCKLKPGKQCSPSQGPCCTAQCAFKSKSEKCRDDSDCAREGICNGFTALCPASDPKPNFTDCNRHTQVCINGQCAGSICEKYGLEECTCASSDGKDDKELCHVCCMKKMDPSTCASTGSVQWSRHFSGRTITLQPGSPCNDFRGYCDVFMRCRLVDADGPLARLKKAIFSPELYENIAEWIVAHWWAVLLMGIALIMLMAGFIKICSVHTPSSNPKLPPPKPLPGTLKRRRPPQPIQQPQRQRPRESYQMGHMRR

| Structure (SMILES) | inhibition |
| --- | --- |
| NS(=O)(=O)c1ccc(CCNC(=O)c2ccc(Cl)cc2[N+](=O)[O-])cc1 | -0.8% |
| COc1ccc(C2CC(c3ccccc3)=NN2C(=O)c2ccc(Cl)c([N+](=O)[O-])c2)cc1 (stereo unspecified) | -1.55% |
| Cc1ccc(S(=O)(=O)N2CCN(C(=O)COC(=O)c3c(C)cc(C)cc3C)CC2)c(C)c1 | 23.9% (active) |
| O=C(NC1CCC1)c1ccc(C#CC2CC2)cn1 | -7.03% |
| O=C(CSc1nnc(-c2ccccc2)n1Cc1ccco1)Nc1ccccc1-c1ccccc1 | 15% |
| CC(=O)Nc1ccc(N2C(=O)C3C4CC(=O)C(c5ccccc54)C3C2=O)cc1 (stereo unspecified) | -0.65% |
| CC(=O)Nc1ccc(C(=O)Nc2cccc(S(=O)(=O)NC3=NCCC3)c2)cc1 | -1.25% |
| COc1cc(COCC(O)CN2CCN(Cc3ccc4c(c3)OCO4)CC2)cc(OC)c1OC (stereo unspecified) | -2.3% |
| C=CS(=O)(=O)N(Cc1nnn(Cc2ccccc2)c1Br)[C@H](C(=O)OC)C(C)C | 5.21% |
| O=C1c2ccccc2C(=O)N1CCOc1ccc(F)cc1 | 0.68% |
| COC(=O)C1CN(CCc2ccccc2)CCS(=O)(=O)N1Cc1cccc(Cl)c1 (stereo unspecified) | 2.53% |
| CCC(=O)OCc1c(C(F)(F)F)nn(C)c1Oc1cccc(C(F)(F)F)c1 | -6.05% |
| CCOC(=O)N1CCN(C(=O)C[C@@H]2C(=O)N(CCc3ccc(Cl)cc3)C3=CCCC[C@]32C(=O)OCC)CC1 | 1.06% |
| Cc1ccc(-n2c(SCC(=O)Nc3ccc(S(=O)(=O)Nc4nccs4)cc3)nnc2-c2ccncc2)cc1 | -1.24% |
| COC(=O)[C@@]12CCCCC=C1N(CCc1ccc(Cl)cc1)C(=O)[C@H]2CC(=O)NCc1ccc(OC)c(OC)c1 | 5.19% |
| CCOc1ccc(/C=N/NC(=O)C(C)Sc2ccccn2)cc1OCC (stereo unspecified) | -1% |
| CCCC(=O)Nc1cccc(NC(=S)NC(=O)C(C)Oc2ccc(Cl)cc2Cl)c1 (stereo unspecified) | 6.41% |
| COC(=O)CN1C(C)=Nc2ccc(Br)cc2C1c1ccccc1 (stereo unspecified) | -0.34% |
| CC(C)(C)NC(=O)C(c1cccnc1)N(C(=O)c1cnco1)c1ccc(C(C)(C)C)cc1 (stereo unspecified) | -5.34% |
| CN(C)S(=O)(=O)c1cccc(NC(=O)COC(=O)C2(c3ccccc3F)CCCC2)c1 | 27.6% (active) |
| O=C(C[C@H]1C(=O)N(c2ccc(F)c(F)c2)C[C@@H]1Cc1ccccc1)Nc1ccccc1 | 23.2% (active) |

| Structure (SMILES) | inhibition |
| --- | --- |
| CC(C)CSc1nnc(-c2cccnc2)n1Cc1ccccc1 | -2.15% |
| Cc1cc(C)cc(NC(=O)CSc2ccccc2)c1 | 7.73% |
| Cc1ccc(O)c(-c2cc(C(=O)NCc3ccccc3)[nH]n2)c1 | 12.6% |
| O=C(c1cccs1)n1nc(NCc2ccccc2)nc1NCc1ccccc1 | -4.16% |
| CCOc1ccc(Br)cc1S(=O)(=O)Nc1cccc(S(=O)(=O)N(CC)CC)c1 | 0.81% |
| COc1cc(SC)ccc1C(=O)Nc1nc(C)cs1 | -7.24% |
| Cc1ccc(NC(=O)c2nc[nH]c2C(=O)N[C@@H](CCCCNC(=O)OC(C)(C)C)C(=O)OC(C)(C)C)cc1 | 22.4% (active) |
| Cc1ccc(C)c(NC(=O)NNC(=O)c2ccc3ccccc3c2O)c1 | -78.3% |
| CC(=O)N1CCc2cc(S(=O)(=O)NCCC(=O)N3CCCC3)ccc21 | -14% |
| N#Cc1nc(COc2ccc(-c3ccccc3)cc2)oc1NCc1cccnc1 | 23.1% (active) |
| O=C(CSc1nc2ccccc2o1)N/N=C/c1ccccc1C(=O)O | 5.59% |
| CC1(C)C=Cc2c(ccc3c2OC[C@@H](c2ccc(O)cc2O)C3)O1 | 26.4% (active) |
| O=C1CCC(C(=O)OCC(=O)Nc2ccc(OC(F)F)cc2)=NN1 | 5.49% |
| CCCCCN1CCCCC(NC(=O)C(C)CCC)C1=O (stereo unspecified) | -6.07% |
| Cc1ccc(-c2nc(C3CCCN(S(=O)(=O)c4ccc(Br)s4)C3)no2)cc1 (stereo unspecified) | -6.94% |
| COC[C@@H]1CCCN1c1ccc2c(c1)O[C@H](C)CCN(C1CC1)S2(=O)=O | -3.66% |
| COc1ccc(C(=O)OCCN(C)C2CN(Cc3cn(Cc4cccc(C)c4)nn3)S(=O)(=O)C2)cc1OC (stereo unspecified) | 2.95% |
| CSc1ccccc1NC(=O)Cc1ccc(Br)cc1 | 2.92% |
| CCOc1ccc(-n2c(SCC(=O)Nc3cc(C)c(NC(=O)c4ccccc4)cc3OC)nnc2-c2cccc(Cl)c2)cc1 | 8.65% |
| C[C@@H]1NC(=O)[C@@]2(C)[C@@H](c3ccccc3)[C@H]3COc4ccccc4[C@@H]3N2C1=O | -7.53% |
| CCOc1ccccc1-c1cc(C(=O)N/N=C(\C)c2cccnc2)c2ccccc2n1 | 0.58% |

| Structure (SMILES) | inhibition |
| --- | --- |
| CCC1(C)Cc2c(sc3nnn(CC(=O)Nc4ccc(Cl)cc4)c(=O)c23)CO1 (stereo unspecified) | 20.1% (active) |
| O=C(OCC(O)C(O)COC(=O)c1ccccc1)c1ccccc1 (stereo unspecified) | -1.65% |
| O=C(NCC1COc2ccccc2O1)c1ccc(NC(=O)c2cc(F)ccc2F)cc1 (stereo unspecified) | -8.24% |
| CC(C)CNc1cccc2c1S(=O)(=O)N(Cc1cn(Cc3ccc(Cl)cc3)nn1)Cc1ccccc1O2 | -29.6% |
| CC(C)Oc1ccc(CC(=O)NNC(=S)Nc2ccc(Br)cc2)cc1 | 23.5% (active) |
| COc1cc(C2CC(=O)N3CN(Cc4ccccc4)CSC3=C2C#N)ccc1OCc1ccccc1 (stereo unspecified) | 27.5% (active) |
| Cc1cc(=O)[nH]c(SCC(=O)Nc2ccc(Cl)cc2C)n1 | -0.31% |
| COC(=O)C1CN(Cc2cn(Cc3ccc(F)cc3)nn2)CCS(=O)(=O)N1Cc1ccc(Cl)cc1 (stereo unspecified) | 2.41% |
| CC(C)(C)c1ccc(S(=O)(=O)NCC2CCN(C(=O)C(=O)c3cc4ccccc4o3)CC2)cc1 | 24.4% (active) |
| O=C(c1c[nH]c2ccccc12)N1CCC(Oc2cccnc2)CC1 | 1.42% |
| O=C(C1CCN(S(=O)(=O)c2ccccc2)CC1)N1CCN(C2CCCCC2)CC1 | -10.1% |
| CC(C)CNc1cccc2c1S(=O)(=O)N(Cc1cn(Cc3ccccc3C(F)(F)F)nn1)Cc1ccccc1O2 | -26.5% |
| COC(=O)[C@@]12C[C@@H](CC(=O)NCCCCc3ccccc3)C(=O)N(Cc3ccccc3)C1=CCC(C)(C)C2 | 14.6% |
| COc1ccc(OCCCn2cccc2/C=C2/C(=N)N3OC(C)=CC3=NC2=O)cc1 | 24.4% (active) |
| O=C(Nc1cc(F)cc(F)c1)OC1CCC12CCC(c1ccccc1)CC2 (stereo unspecified) | 7.13% |
| Cc1[nH]c2ccccc2c1C(=O)COC(=O)c1c(-c2ccccc2)noc1C | 24.7% (active) |
| C=CCC[C@@H](Cc1ccc(F)cc1)C(=O)OC[C@@H](C)NC(=O)[C@H](CC=C)CC(=O)N(CCO)Cc1ccccc1 | 8.58% |
| COc1ccccc1CC1(C)C(=O)Nc2ccc(OC(F)(F)F)cc21 (stereo unspecified) | 22.6% (active) |
| Cc1ccc(S(=O)(=O)N(CC(=O)Nc2cccnc2)c2ccc(Br)cc2)cc1 | 20.1% (active) |
| COc1ccc(C2=NN(C(=O)CSc3nc(=O)n4ccc(C)cc4n3)C(c3ccc(C)cc3)C2)cc1 (stereo unspecified) | -4.74% |
| Cc1ccc(S(=O)(=O)N2CCN(C(=O)COC(=O)CNC(=O)c3ccc(C(C)(C)C)cc3)CC2)c(C)c1 | -0.12% |

| Structure (SMILES) | inhibition |
| --- | --- |
| O=C(CN(CC1CCCO1)C(=O)CNS(=O)(=O)c1ccc(Cl)cc1)NCc1ccccc1 (stereo unspecified) | 3.32% |
| CC(CCN1CCC(C(O)(c2ccccc2)c2ccccc2)CC1)Oc1ccc(C(F)(F)F)cc1 (stereo unspecified) | 5.96% |
| O=C(OC12CCCN(C1)/C(=C/c1ccccc1)C2)c1ccco1 (stereo unspecified) | 8.44% |
| CN(CCO)c1cccc2c1S(=O)(=O)N(Cc1cn(Cc3ccc(C(F)(F)F)cc3)nn1)Cc1ccccc1O2 | -6.76% |
| O=S1(=O)c2ccc(N3CCN(Cc4ccccc4F)CC3)cc2Oc2ccccc2CN1Cc1cn(Cc2ccc(Cl)cc2)nn1 | 7.21% |
| COC(=O)C1CN(CCc2ccccc2)CCS(=O)(=O)N1Cc1ccc(F)cc1 (stereo unspecified) | -11.1% |
| CCCn1nnnc1NCc1ccc(OC)cc1 | 0.98% |
| COc1cc(Cl)c(S(=O)(=O)N2CCN(Cc3ccc4c(c3)OCO4)CC2)cc1Cl | 45.9% (active) |
| CCOc1ccc(N(CC(=O)Nc2c(C)n(C)n(-c3ccccc3)c2=O)S(=O)(=O)c2ccc(Cl)s2)cc1 | 7.29% |
| CCN1C(=O)C(CC(=O)Nc2cc(C)ccc2C)SC1=Nc1ccc(S(N)(=O)=O)cc1 (stereo unspecified) | 3.57% |
| O=C(NC(Cc1c[nH]c2ccccc12)C(=O)N/N=C/c1ccc(Br)cc1)c1cccs1 (stereo unspecified) | 28.1% (active) |
| O=C(NCC1CC1)c1onc(CSc2ccccc2)c1C(=O)NCC1CC1 | 4.44% |
| CC(C)N1CCCCC(NC(=O)C(C)(C)C)C1=O (stereo unspecified) | -0.89% |
| C=CCN(C)CC#Cc1ccccc1 | -2.28% |
| CNC(=O)c1[nH]cnc1C(=O)N[C@@H](CC(C)C)C(=O)OC(C)(C)C | 1.72% |
| c1cncc(CNc2ccnc(-c3ccc4c(c3)OCO4)n2)c1 | -4.61% |
| COCC(=O)N[C@@H]1C[C@@H]2O[C@@H](CO)CC[C@@H]2O[C@@H]1CCc1ccc(-c2ccccc2)cc1 | 4.87% |
| O=C(NCCNc1ccc([N+](=O)[O-])cc1)c1cccc2c(Br)cccc12 | -54.2% |
